Bioassay records as filed in PubChem.
KCNQ2 inh = inhibitors of rat KCNQ2 potassium channel. O88943. CHO-K1 KCNQ2, FluxOR thallium flux, 20 min; stronger effect = lower value. B-score at 10 µM. actives 1.1% (n = 310,000);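 active = fluorescence ratio B-score at most minus 3 library SDs, with starting brightness B-score within 2 library SDs, cut at about -5.5 in these data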
KCNQ2 enhance = KCNQ2 (rat) channel potentiation; O88943; CHO-K1 KCNQ2, FluxOR thallium flux fluorescence; stronger effect = higher value; B-score at 10 µM; actives 0.54% (n = 310,000); AID 2239;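 active = fluorescence ratio B-score at least 3 SD of library B-scores, with initial fluorescence B-score within 3 of them, cut at about 5.3 in these data; same plate scores as AID 2156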;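 also: B-score of peak minus minimum over baseline fluorescence ratio after K+ and Tl+ stimulus; positive B-score means potentiation of KCNQ2 with more thallium influx and brighter signal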
Kir21 confirm = confirmation of mouse Kir2.1 potassium channel inhibitors. shares compounds with KCNQ2 enhance. Kir2.1-expressing cells, FluxOR thallium flux fluorescence; stronger effect = lower value. Tl flux remaining, % of negative control (stronger effect = lower value), % at 10 µM. actives 41% (n = 2,300). AID 2032;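 active = Primary-screen hit whose thallium flux fell at least 3 control SD below untreated wells in both duplicates, with normal baseline fluorescence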;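 also: 0% = blank wells without stimulus and 100% = stimulated no-compound controls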
HEK293 Tl flux = counter-screen for Kir2.1 inhibitors: effect in parental HEK293 cells; shares compounds with KCNQ2 enhance; AID 2105; FluxOR signal as % of negative control (100 = no effect), % at 10 µM; FluxOR thallium flux fluorescence; 0% = unstimulated blank wells; actives 19% (n = 2,300);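 active = dye signal at least 3 control SD above or below untreated wells in both duplicates, raw fluorescence within 3, either direction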;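 also: percent is based on the flux ratio of peak minus minimum fluorescence over baseline F0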
CHO-K1 ctr = parental CHO-K1 activity in KCNQ2 potentiator counter-screen. parental CHO-K1 cells, FluxOR thallium flux fluorescence; zero = vehicle mean+3SD, 100% = vehicle-minus-blank window. AID 2282. shares compounds with KCNQ2 enhance. actives 43% (n = 1,200). activity increase over 3SD of controls, % at 10 µM;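 active = signal rise of at least 3 SD above the untreated control mean, in both duplicate wells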;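 also: counter screen of KCNQ2 potentiator hits so any rise reflects channel-independent effects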
KCNQ1 sel pot = human KCNQ1 counter-target activity of KCNQ2 potentiators | actives 28% (n = 1,200) | activation over 3SD threshold, % at 10 µM | CHO KCNQ1 stable, FluxOR thallium flux fluorescence; beyond 3SD, as % of vehicle-control signal | shares compounds with KCNQ2 enhance | AID 2283;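 active = fluorescence ratio rise of at least 3 SD of vehicle wells above their mean, in both replicate wells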;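 also: 0% = vehicle mean plus 3 SD and 100% = vehicle minus unstimulated blank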
KCNQ2 pot confirm = confirmation of rat KCNQ2 potassium channel potentiators; shares compounds with KCNQ2 enhance; CHO-KCNQ2 cells, FluxOR thallium flux fluorescence; potentiation, less the hit threshold, % at 10 µM; actives 68% (n = 1,200); AID 2287;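 active = fluorescence ratio rising 3 SD or more over the vehicle control mean in both replicates, plus primary screen hit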;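 also: peak minus minimum thallium fluorescence divided by baseline after K/Tl stimulus; 0% = vehicle mean plus 3 SD and 100% = vehicle minus unstimulated blank difference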
Kir2-1 sel = mouse Kir2.1 off-target activity of KCNQ2 potentiators. actives 2% (n = 1,200). HEK293 Kir2.1, FluxOR thallium flux fluorescence. activity over 3SD threshold, % at 10 µM. shares compounds with KCNQ2 enhance;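 active = fluorescence ratio rise of at least 3 SD above the vehicle-control mean, seen in both replicates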;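 also: 0% = vehicle mean plus 3 SD and 100% = vehicle minus no-stimulus blank window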
KCNQ2 W236L MoA = potentiates the retigabine-insensitive rat KCNQ2 W236L mutant channel | shares compounds with KCNQ2 enhance | CHO KCNQ2-W236L, automated patch clamp current | current increase over 3SD of negative controls (%), stronger effect = higher value, % at 25 µM | actives 10% (n = 940) | AID 2558;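 active = current increase at least 3 SD of the untreated controls above them in both duplicate recordings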
Target sequence (O88943 whole entry W236L, looked up): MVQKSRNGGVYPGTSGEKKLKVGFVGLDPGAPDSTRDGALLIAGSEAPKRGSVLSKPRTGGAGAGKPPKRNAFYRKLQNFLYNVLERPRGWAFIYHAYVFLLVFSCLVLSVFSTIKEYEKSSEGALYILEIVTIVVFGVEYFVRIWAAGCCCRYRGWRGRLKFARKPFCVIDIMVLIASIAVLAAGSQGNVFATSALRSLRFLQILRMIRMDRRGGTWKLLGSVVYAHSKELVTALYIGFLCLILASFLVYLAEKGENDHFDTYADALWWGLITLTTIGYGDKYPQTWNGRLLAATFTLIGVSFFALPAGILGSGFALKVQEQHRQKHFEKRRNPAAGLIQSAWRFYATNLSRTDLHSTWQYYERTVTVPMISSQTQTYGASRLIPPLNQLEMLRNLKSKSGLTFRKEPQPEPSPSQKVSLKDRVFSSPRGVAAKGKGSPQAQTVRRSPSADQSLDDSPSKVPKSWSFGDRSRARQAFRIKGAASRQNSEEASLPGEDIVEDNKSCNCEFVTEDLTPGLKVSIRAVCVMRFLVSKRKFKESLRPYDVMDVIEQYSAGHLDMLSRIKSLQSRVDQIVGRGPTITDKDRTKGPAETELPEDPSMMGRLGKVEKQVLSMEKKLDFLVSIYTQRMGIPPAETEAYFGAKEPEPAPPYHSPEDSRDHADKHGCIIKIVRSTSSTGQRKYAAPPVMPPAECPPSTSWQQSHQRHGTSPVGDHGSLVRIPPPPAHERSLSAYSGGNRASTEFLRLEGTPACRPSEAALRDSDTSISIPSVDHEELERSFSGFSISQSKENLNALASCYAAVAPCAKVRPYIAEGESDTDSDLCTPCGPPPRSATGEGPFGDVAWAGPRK
* = called active by the depositor; i = inactive; . = no result given; ! = not active in a repeat. An excerpt weighted towards active compounds, which were near 1.6% of everything screened.

SMILES	KCNQ2 inh	KCNQ2 enhance	Kir21 confirm	HEK293 Tl flux	others
Nc1ccnc(=O)[nH]1	i	.	.	.
C/C=C/C(=O)Nc1cccc(C(F)(F)F)c1	i	2.06	.	.
COCCn1c(SCC(=O)NCc2ccc(OC)c(OC)c2)nc2ccccc21	i	.	.	.
O=C(NCCCCc1ccccc1)Nc1cccc(F)c1	i	13.1*	i	i	CHO-K1 ctr=-1.8;KCNQ1 sel pot=-19.5;KCNQ2 pot confirm=27.2*;Kir2-1 sel=-40.4;KCNQ2 W236L MoA=i
CN(CC(=O)Nc1ccccc1Cl)C(=O)c1ccc(-c2cccc(C(F)(F)F)c2)o1	i	.	.	.
Cc1onc(-c2ccccc2)c1C(=O)Nc1ccc(S(=O)(=O)NC(C)(C)C)cc1	i	0.72	.	.
S=C(NC1CCCCCC1)NC1CCCC1	i	0.57	.	.
Cc1cc(C)c(Cn2c3ccccc3c3cnn(CC(=O)NCc4ccccn4)c(=O)c32)c(C)c1	i	13.5*	i	i	CHO-K1 ctr=-40.5;KCNQ1 sel pot=-14.0;KCNQ2 pot confirm=8.7*;Kir2-1 sel=-12.4;KCNQ2 W236L MoA=i
Cc1nc(N2CCN(C(=O)c3ccco3)CC2)c2c3c(sc2n1)CCC3	i	1.2	.	.
CN(C)/C=C(\C#N)C(=O)c1cccc(Oc2ccc(Br)cc2)c1	i	.	.	.
O=c1cc(CSc2n[nH]c(=O)n2C2CC2)c2ccc(O)cc2o1	i	.	.	.
O=C(O)COc1ccccc1/C=N/NC(=O)CSc1nc2ccccc2n1Cc1ccccc1Cl	i	2.33	i	73.0%*
Cc1cc(N2CCCC2)ccc1NC(=O)COc1cccc(C(F)(F)F)c1	i	6.4*	i	i	CHO-K1 ctr=-10.8;KCNQ1 sel pot=-12.4;KCNQ2 pot confirm=6.0*;Kir2-1 sel=-39.9;KCNQ2 W236L MoA=i
OC(CNCc1ccccc1)(c1ccc(F)cc1)c1ccc(F)cc1	i	.	38.5%*	i
Cc1ccc(CNC(=O)c2cn(C3CCCCC3)c(=O)c3c2c2ccccc2n3C)o1	i	.	.	.
Cc1cc(C)nc(NCC(O)CNc2ccccc2C)n1 (stereo not given)	i	0.82	.	.
O=C(NCc1ccc(F)cc1)C1CCCN1S(=O)(=O)c1cccc2nsnc12 (stereo not given)	i	1.1	.	.
NC(=S)N=Nc1c(O)n(CCCl)c2ccc(Br)cc12	i	.	.	.
COc1ccc(CCNC(=O)C(C)SCc2ccccc2)cc1 (stereo not given)	i	0.39	41.0%*	i
NNC(=O)c1ccc(CSc2n[nH]c(=O)[nH]c2=O)cc1	i	2.13	.	.
CCN(CC)CCN1C(=O)/C(=C\c2ccc(Cl)c([N+](=O)[O-])c2)SC1=Nc1ccc(OC)cc1	i	.	.	.
Cc1nnc(NC(=O)c2nc(S(=O)(=O)Cc3ccccc3)ncc2Cl)s1	i	14.4*	i	i	CHO-K1 ctr=3.1*;KCNQ1 sel pot=46.0*;KCNQ2 pot confirm=57.9*;Kir2-1 sel=-29.1;KCNQ2 W236L MoA=23.2%*
Cc1[nH]c2ccccc2c1SCC(=O)N1CCCc2ccccc21	i	.	54.5%*	i
CCCCCOc1ccc(NC(=O)C(=O)NCC2CCCN2CC)cc1 (stereo not given)	i	.	.	.
CN(C)c1ccc(NC(=O)CSc2nnc(C3CCCCC3)n2N)cc1	i	.	.	.
SMILES	KCNQ2 inh	KCNQ2 enhance	Kir21 confirm	HEK293 Tl flux	others
COc1cc(NC(=O)c2ccccc2)c(OC)cc1Cl	i	.	.	.
CCCCNC(=S)N1CCC(Cc2ccccc2)CC1	i	.	.	.
COc1ccccc1N1CCN(CCCNC(=O)C2CCCN(c3ncnc4c3nc3n4CCCCC3)C2)CC1 (stereo not given)	i	.	.	.
Cc1ccc(C2Cc3cc(O)c(O)cc3CN2)cc1 (stereo not given)	i	.	28.5%*	62.0%*
Cc1ccc(C)c(N2CCN(C(=O)COc3cc(=O)n(C)c4ccccc34)CC2)c1	i	.	.	.
CCCn1nnc(NC(=S)NC(=O)/C=C/c2ccco2)n1	i	2.4	.	.
O=C(O)Cc1cc(I)c(Oc2ccc(O)c(I)c2)c(I)c1	i	9.88*	i	i	CHO-K1 ctr=1.9*;KCNQ1 sel pot=19.3*;KCNQ2 pot confirm=112.1*;Kir2-1 sel=-39.0;KCNQ2 W236L MoA=i
